Bioassay records: PubChem, National Center for Advancing Translational Sciences (NCATS)
WRN inhibitor = blocks human WRN helicase; Q14191; WRN helicase unwinding, fluorescent forked duplex, kinetic; Potency, µM (series often up to 114 µM), for the others: top-dose activity change, negative = inhibition, hits mostly inhibitors; 360,000 compounds, 0.46% hits; AID 651768; further: potency means the concentration at half of the fitted maximal effect; on the % scale 0 is the no-effect control and ±100 the full control effect; nearly all actives have a fitted effect of over 55% in size
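WRN at 20 nM final was preincubated with compound for 15 min at room temperature; reaction started with 100 nM forked duplex oligonucleotide carrying fluorophore and quencher plus 2 mM ATP (final). Unwinding followed kinetically by red fluorescence (ex 525/em 598 nm).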
Pol kappa inh = blocks human DNA polymerase kappa activity | Q9UBT6 | purified Pol kappa, fluorescent DNA synthesis assay, 10 min | Potency, µM (top dose mostly 107 µM), for inactives: top-dose activity, negative = inhibition, hits mostly inhibitors | 400,000 compounds, 0.53% hits | AID 588579; further: potency means the concentration at half of the fitted maximal effect; on the % scale 0 is the no-effect control and ±100 the full control effect
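Activity was followed as the change in fluorescence between reads at 0 and 10 min after starting the reaction with 50 nM substrate. Beforehand, 10 nM polymerase had been preincubated with compound for 15 min at room temperature.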
Pol iota inh = blocks human DNA polymerase iota activity; Pol iota fluorescent replication assay, 10 min; Q9UNA4; Potency, µM (top dose mostly 115 µM), inactives show at the highest dose activity, negative = inhibition, most hits filed as inhibitors; AID 588590; 390,000 compounds, 1% hits; further: potency means the concentration at half of the fitted maximal effect
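Pol iota at 10 nM preincubated 15 min with compounds at room temperature; reaction started with fluorescent substrate, 50 nM final. Fluorescence read kinetically at 0 and 10 min; buffer-only wells as negative control.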
Pol eta inh = inhibitors of human DNA polymerase eta; recombinant Pol eta, fluorescent DNA replication assay; Potency, µM (doses to about 114 µM), for the others: at the highest dose activity change, negative = inhibition, hits mostly inhibitors; 390,000 compounds, 1.2% hits; AID 588591; further: potency means the concentration at half of the fitted maximal effect; on the % scale 0 is the no-effect control and ±100 the full control effect
Target sequence (Q9Y253 whole entry, looked up): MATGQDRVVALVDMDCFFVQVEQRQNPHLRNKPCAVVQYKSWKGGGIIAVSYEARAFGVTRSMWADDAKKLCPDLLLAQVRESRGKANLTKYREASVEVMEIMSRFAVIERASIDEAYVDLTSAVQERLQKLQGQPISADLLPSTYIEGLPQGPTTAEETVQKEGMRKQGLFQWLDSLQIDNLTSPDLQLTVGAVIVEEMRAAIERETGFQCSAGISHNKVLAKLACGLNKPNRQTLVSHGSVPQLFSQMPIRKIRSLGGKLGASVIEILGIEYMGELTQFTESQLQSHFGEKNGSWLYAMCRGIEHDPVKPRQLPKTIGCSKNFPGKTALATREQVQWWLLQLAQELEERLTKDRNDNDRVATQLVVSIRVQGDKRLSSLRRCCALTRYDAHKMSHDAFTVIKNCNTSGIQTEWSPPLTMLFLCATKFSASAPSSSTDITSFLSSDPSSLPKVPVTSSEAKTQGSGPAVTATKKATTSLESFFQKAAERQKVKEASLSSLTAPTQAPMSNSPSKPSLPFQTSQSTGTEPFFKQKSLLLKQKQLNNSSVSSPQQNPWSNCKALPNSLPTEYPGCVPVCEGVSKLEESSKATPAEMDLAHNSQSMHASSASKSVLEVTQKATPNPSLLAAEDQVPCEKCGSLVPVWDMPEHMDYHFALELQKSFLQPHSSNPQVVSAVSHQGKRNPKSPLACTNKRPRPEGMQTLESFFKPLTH
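Pol eta (10 nM) was preincubated with compounds for 15 min at room temperature, after which fluorescent replication substrate (50 nM final) was added to start the reaction. Fluorescence was read kinetically at 0 and 10 min.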
POLB inh = blocks human DNA polymerase beta activity. Potency, µM (top dose mostly 114 µM), for inactives: at the top dose activity change, negative = inhibition, actives largely listed as inhibitors. Pol beta primer extension/strand displacement, fluorescence kinetic. P06746. 340,000 compounds, 1.3% hits. AID 485314; further: potency means the concentration at half of the fitted maximal effect; on the % scale 0 is the no-effect control and ±100 the full control effect
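Homogeneous kinetic assay of primer extension and strand displacement by 10 nM Pol beta, preincubated 15 min at room temperature with compound before 50 nM substrate (final) was added. Read at 0 and 10 min; four-parameter Hill fit.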
PI5P4K alpha inh = PI5P4K alpha (human) kinase inhibition | PI5P4Kalpha enzyme, ADP-Glo luminescence, 60 min; active compounds read low | P48426 | 330,000 compounds, 1.2% hits | AID 652105 | max response, %; active means max response of -50% or lower; inconclusive means between -30% and -50%; inactive means -30% or higher; further: value at the top dose of about 77 µM; on the % scale 0 is the no-effect control and ±100 the full control effect
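Reactions run in 0.038 M HEPES pH 7.4, 0.28 mM EGTA, 0.1% CHAPS and 5% DMSO, with PI5P4Kalpha, substrate, compound and 5 microM ATP final, one hour at room temperature. Readout is ADP-Glo luminescence.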
Numbers without * were called inactive; ? = inconclusive; nt = not tested or not shown; ! = not active in a repeat; [ ] = remark or other dose. Shown are actives, neighbours in structure and some others; about 2.8% of the full set was active somewhere. Unless noted, the call rests on the fitted dose curve; in most records, active means well fitted curve in the direction sought with a large enough effect; inconclusive means small, poorly fitted or top-dose-only effect, or another doubt; inactive means no such curve, though single readings can be large; an effect the other way counts as inactive or inconclusive.

SMILES | WRN inhibitor | Pol kappa inh | Pol iota inh | Pol eta inh | POLB inh | PI5P4K alpha inh
O=C(NCc1cccnc1)C1CCN(S(=O)(=O)c2cc([N+](=O)[O-])ccc2Cl)CC1 | -7% | -19% | 57% | -6% | nt | 1
O=C1NC(=S)NC(=O)C1=Cc1c(Cl)cccc1Cl | 56µM* | -13% | 17% | -4% | nt | ?
Cc1ccc(N2C(=O)NC(=O)/C(=C/c3cnc(-c4ccccc4)nc3)C2=O)cc1C | ? | 4% | ? | 3% | -8% | -52*
O=C(O)c1ccc([N+](=O)[O-])c([N+](=O)[O-])c1 | 3% | -13% | -6% | ? | nt | -50*
C/C(=N\NC(=S)Nc1ccccc1)c1c(O)n(C)c(=O)n(C)c1=O | -5% | -8%[60.1 µM] | 12% | -12% | -16% | -53*
Cc1cccc(N2C(=O)NC(=O)/C(=C\c3cnc(-c4ccccc4)nc3)C2=O)c1 | ? | -9% | 1% | -17% | -5% | -51*
CC1(C)CC(=O)C(C2(O)C(=O)NC(=O)NC2=O)=C(O)C1 | -9% | 0% | 8.9µM* | 4% | 13% | nt
O=c1[nH]sc2cc(F)ccc12 | 32µM* | 6% | 93% | -4% | ? | -82*
CCOC(=O)c1ccc(N=Cc2c(O)n(-c3ccccc3F)c(=S)[nH]c2=O)cc1 | 79µM* | -17% | ? | -28% | 30% | -27
CCN(CC)C(=O)N[C@H]1C[C@@H]2c3cccc4[nH]cc(c34)C[C@H]2N(C)C1 | -6% | ? | ? | -2% | 1% | -75*
ClCCN(CCCl)c1ccc(/C=C/c2sc3ccccc3[n+]2CCCCI)cc1 | nt | 28µM* | 89µM* | nt | nt | nt
CN(CCc1ccc(Cl)c(Cl)c1)[C@@H]1CCCC[C@@H]1N1CCCC1 | nt | 7%[19.4 µM] | nt | nt | nt | nt
Nc1ccc2ccccc2c1 | 3% | -5% | -13% | -8% | nt | -8
COC1=CC(=O)O[C@H](/C=C/c2ccc3c(c2)OCO3)C1 | nt | 13%[60.1 µM] | nt | nt | nt | nt
COc1c2c(cc3c1OCO3)CCN(C)C2 | 1% | -4% | -10% | -8% | nt | 1
C[C@]12C/C(=C/O)C(=O)C[C@@H]1CC[C@@H]1[C@@H]2CC[C@@]2(C)[C@H]1CC[C@]2(C)O | nt | -12%[60.1 µM] | nt | nt | nt | nt
COC1CC2C=C(C)C=CC=CC(=O)NC(c3ccccc3)CC=CCCC(O)CC(=O)C2=C1O (stereo not drawn) | ? | nt | nt | nt | nt | -84*
COC(=O)C1=C(C)N(Cc2ccco2)C(=O)/C1=C\c1ccc(N(C)C)cc1 | 66% | ? | 15% | -15% | 30% | 2
O=C(O)CSCC(=O)N(Cc1ccccc1)c1nc(-c2ccccc2)c(-c2ccccc2)s1 | -30% | ? | 50µM* | ? | 50µM* | 18
Cn1cc(C=C2C(=O)NC(=O)NC2=O)c2ccccc21 | ? | -3% | ? | ? | 1% | -24
COP(=O)(OC)/C(C=O)=N/Nc1ccc([N+](=O)[O-])cc1 | -5% | 0% | 36% | -1% | 22µM* | -1
O=c1[nH]c(=S)[nH]c(O)c1N=Nc1ccc(S(=O)(=O)N2CCOCC2)cc1 | -1%[11.6 µM] | 3% | ? | 50µM* | ? | -55*
CC(C)=CCCC1(C)C=Cc2c(O)c3c(c(CC=C(C)C)c2O1)OC12C(CC4CC1C(C)(C)OC2(C/C=C(/C)C(=O)O)C4O)C3=O (stereo not drawn) | nt | -18%[60.1 µM] | nt | nt | nt | nt
CC(=O)C1CCC2C3CCC4CC(C)(O)CCC4(C)C3CCC12C (stereo not drawn) | nt | 13%[60.1 µM] | nt | nt | nt | nt
Cc1ccc(CS(=O)(=O)Cc2ccc(C(=O)N3CCC4(CC3)OCCO4)o2)cc1 | -3% | -2% | -20% | -11% | 31% | nt
SMILES | WRN inhibitor | Pol kappa inh | Pol iota inh | Pol eta inh | POLB inh | PI5P4K alpha inh
CN(N=O)c1ccc(O)c(O)c1 | nt | 2.4µM* | 0.79µM* | 0.89µM* | 0.63µM* | nt
CCCCCCCCCC[n+]1cccc([C@@H]2CCCN2C)c1 | nt | 14%[60.1 µM] | nt | nt | nt | nt
O=C(Cn1ncc2c3ccccc3n(Cc3cccc(Cl)c3)c2c1=O)N1CCC2(CC1)OCCO2 | -9% | -18% | ? | ? | 18µM* | -24
COC[C@H]1OC(=O)c2coc3c2[C@@]1(C)C1=C(C3=O)[C@H]2CCC(=O)[C@@]2(C)C[C@H]1OC(C)=O | nt | -14%[19.4 µM] | nt | nt | nt | nt
COc1cccc(N2C(=O)NC(=O)/C(=C/c3ccc4c(c3)Cc3ccccc3-4)C2=O)c1 | 45µM* | -17% | ? | 1% | -20% | ?
CN1/C(=C\C=C2C(=O)NC(=O)NC2=O)C(C)(C)c2ccccc21 | -9% | 5% | 19% | 1% | 11% | 1
Cc1cc(C)c(N=Cc2c(O)[nH]c(=O)[nH]c2=O)c(C)c1 | 2% | 0% | 42% | -13% | -8% | -3
N#CC(C#N)=Cc1ccc(O)c(O)c1 | -4% | 11µM*! | ? | 7.9µM*! | -12%[57.1 µM] | -12
Cc1cc(C)cc(OCCOc2cccc(C=C3C(=O)NC(=O)NC3=O)c2)c1 | -11% | -5% | ? | -18% | 0% | -51*
COc1cccc2c1C13CC[N+]4(CC5CC5)CO[C@]1(CCC(=O)C3)C4C2 | nt | 1%[19.4 µM] | nt | nt | nt | nt
C=CCN1C(=O)NC(=O)/C(=C/c2cc3c4c(c2)CCCN4CCC3)C1=O | -29% | ? | 20µM* | 45µM* | ? | ?
Cc1ccc2c(C)cccc2c1 | 3% | -5% | -11% | 1% | nt | -71*
CCC(=NCCO)c1c(O)n(C2CCCCC2)c(=O)[nH]c1=O | 4% | 2% | 0% | -9% | -1% | -4
CC(C)(C)OC(=O)N(CCc1ccccc1)Cc1ccc(OCc2cccc(NC(=O)c3ccccc3)c2)cc1 | -8% | -28% | ? | 2% | nt | 3
O=C(O)CCn1cc(C=C2C(=O)NC(=S)NC2=O)c(-c2ccccc2)n1 | ? | -2% | 71% | -13% | 13% | -91*
